Screening data deposited in PubChem BioAssay by several laboratories.
Only some compounds are listed: those with a hit (about 4.1% of all), similar ones and a draw of the others.
ALR inh: blocks human ALR sulfhydryl oxidase activity | inhibition, % (test concentration not listed) | P55789 | AID 485317 | purified ALR, DTT oxidation, H2O2 HRP-luminol luminescence | 290,000 compounds, 3.8% hits;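 active means mean replicate inhibition above about 79%, with every replicate also reaching it, limit read from the data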
IDE act: IDE (human) activation, cell-based | HEK cells, FAbeta-B cleavage, fluorescence polarization; 0% vehicle, 100% cell-free pure enzyme wells | activation, % at 5.96 µM | AID 493087 | 340,000 compounds, 0.073% hits;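 active means activation above the mean of all tested compounds plus 3 SD, set per screening campaign, cut at about 17% in these data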
Target sequence (P14735 whole entry, looked up): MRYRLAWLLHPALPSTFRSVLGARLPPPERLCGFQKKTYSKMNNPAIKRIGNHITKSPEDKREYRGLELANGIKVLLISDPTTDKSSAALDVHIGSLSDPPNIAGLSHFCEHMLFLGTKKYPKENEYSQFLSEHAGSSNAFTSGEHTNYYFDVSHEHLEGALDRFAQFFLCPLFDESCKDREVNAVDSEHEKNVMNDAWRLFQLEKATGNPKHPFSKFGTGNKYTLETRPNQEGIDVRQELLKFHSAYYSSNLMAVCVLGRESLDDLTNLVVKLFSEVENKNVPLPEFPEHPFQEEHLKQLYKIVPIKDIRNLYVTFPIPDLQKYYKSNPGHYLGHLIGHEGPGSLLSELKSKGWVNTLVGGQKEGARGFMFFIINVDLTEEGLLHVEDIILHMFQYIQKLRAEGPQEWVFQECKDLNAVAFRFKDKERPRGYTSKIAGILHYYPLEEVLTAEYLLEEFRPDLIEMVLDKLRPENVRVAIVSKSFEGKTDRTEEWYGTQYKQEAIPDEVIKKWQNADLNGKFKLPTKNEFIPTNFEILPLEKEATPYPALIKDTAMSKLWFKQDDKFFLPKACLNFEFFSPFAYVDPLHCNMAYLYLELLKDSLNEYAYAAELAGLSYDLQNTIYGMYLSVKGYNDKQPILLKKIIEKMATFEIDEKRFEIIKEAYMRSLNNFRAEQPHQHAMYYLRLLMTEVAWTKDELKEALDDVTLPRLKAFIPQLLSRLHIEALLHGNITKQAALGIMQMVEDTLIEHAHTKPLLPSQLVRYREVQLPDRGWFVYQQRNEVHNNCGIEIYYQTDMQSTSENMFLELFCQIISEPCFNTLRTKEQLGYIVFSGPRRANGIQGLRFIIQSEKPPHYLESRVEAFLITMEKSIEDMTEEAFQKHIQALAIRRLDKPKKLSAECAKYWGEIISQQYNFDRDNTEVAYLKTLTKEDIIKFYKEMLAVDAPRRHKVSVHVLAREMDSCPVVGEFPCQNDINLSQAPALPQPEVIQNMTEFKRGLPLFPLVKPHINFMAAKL
PfM18AAP inh: blocks P. falciparum M18 aspartyl aminopeptidase | inhibition, % at 7.35 µM | recombinant PfM18AAP, H-Glu-NHMec fluorogenic cleavage | 290,000 compounds, 1.2% hits | AID 1822;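 active means inhibition above the campaign mean inhibition over all tested compounds plus 3 SD, cut at about 28% in these data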
PolyA inh: yeast polyadenylation inhibition | activity score, % at 12 µM | AID 1875 | 300,000 compounds, 0.02% hits | S. cerevisiae SKY197-pL101 polyadenylation reporter, beta-gal luminescence; efflux-impaired pdr1/pdr3 knockout yeast; score 100 = 6 SD above DMSO;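 active means lowest replicate activity score at least 50, where 100 means six control SD above control mean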;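 further: yeast exposed to compound for 9 h at 30 °C; higher score means more reporter readthrough which indicates perturbed polyadenylation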
IDE inh: inhibitors of human insulin-degrading enzyme in cells; P14735; HEK cells, FAbetaB cleavage, fluorescence polarization; 320,000 compounds, 0.41% hits; inhibition, % at 5.59 µM;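 active means percent inhibition above the average of all tested compounds plus 3 SD, set per screening campaign, cut at about 16% in these data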;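 further: IDE supplied by intact live HEK cells; FP after avidin binding of uncleaved biotin substrate so inhibition keeps polarization high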
CaV13 FRET inh: Disruptors of the CACNA1D IQ motif to Ca2+-dependent inactivation inhibitor domain association, primary screening, Förster resonance energy transfer in intact living …; HEK cells, CFP/YFP FRET ICDI-IQ, plate reader, 10 min; percent FRET-ratio fall versus neutral wells; inhibition, % at 12.3 µM; 340,000 compounds, 0.098% hits; AID 743397;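 active means mean replicate inhibition of at least 30% and at least 1% of replicates passing that level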
Each line names hits and unclear results; the compound was inactive in the other large screens.

O=C(Nc1ccccc1)c1ccccc1CCc1ccccc1	none
N#Cc1c(N)n[nH]c1-c1cc2c([nH]1)CCCC2	ALR inh 98
CC(=O)Nc1ccc(S(=O)(=O)N2CCNC(=O)C2)cc1	none (no result: PfM18AAP inh, PolyA inh)
O=C(CN1C(=O)NC2(CCCC2)C1=O)N1CCc2ccccc2C1	none
CC(=O)N1CCN(c2ccc(NCc3ccc(C)cc3)cc2)CC1	ALR inh 98.8
CCc1cc(C(=O)c2ccccc2OC)c(N)s1	ALR inh 93 (no result: CaV13 FRET inh)
O=S(=O)(c1ccc(F)cc1)N1CCCc2nc(-c3ccc(Br)cc3)ccc21	none (no result: ALR inh, IDE act, PfM18AAP inh, PolyA inh, IDE inh)
N#Cc1c2ccc(OCC(N)=O)cc2n2ccccc12	CaV13 FRET inh 77
CCN(CC)c1ccc(NC(=O)C2=CCN(S(=O)(=O)c3ccc(F)cc3)CC2)c(C)c1	ALR inh 87
COc1ccc(NC(=O)COC(=O)C2CC2)c(OC)c1	none (no result: PfM18AAP inh, PolyA inh)
COc1ccc(CC(=O)N2CCN=C2SCc2cccc([N+](=O)[O-])c2)cc1	ALR inh 99
CC1(C)CC(=O)c2cc3c(N)c(C(=O)NCc4ccccc4)sc3nc2C1	none (no result: CaV13 FRET inh)
CCOC(=O)c1nn(-c2ccc3c(c2)OCO3)cc1O	ALR inh 94.4 (no result: CaV13 FRET inh)
OC[C@H]1O[C@@H](Oc2cc(O)cc(/C=C/c3ccc(O)cc3)c2)[C@H](O)[C@@H](O)[C@@H]1O	ALR inh 99, PfM18AAP inh 40 (no result: IDE act, CaV13 FRET inh)
COc1c(/C=N/Nc2ccc([N+](=O)[O-])cc2[N+](=O)[O-])c(C)nn1-c1ccccc1	none
O=C1CSC(c2ccccc2[N+](=O)[O-])N1CCc1ccccc1 (centres undefined)	none
CN1c2ccccc2N(C)C1(C)c1cccc2ccccc12	none
O=C(CN1CCN(c2ccc(O)cc2)CC1)N(C1CC1)C1CCS(=O)(=O)C1 (centres undefined)	ALR inh 99 (no result: PfM18AAP inh, PolyA inh)
CC1(Oc2cnc(Cl)c3ccccc23)CCN(Cc2ccc(OC(F)(F)F)cc2)C1 (centres undefined)	none (no result: ALR inh, IDE act, PfM18AAP inh, PolyA inh, IDE inh)
CC(C)OCCCNS(=O)(=O)c1ccc2c(c1)oc(=O)n2C	ALR inh 99.0
CCN(CC)c1ccc(C2C(C(=O)OCCOC)=C(C)NC3=C2C(=O)CC(C)(C)C3)cc1 (centres undefined)	ALR inh 99 (no result: CaV13 FRET inh)
COc1ccc(NC(=O)CSc2nnc(NC(=O)CN3CCOCC3)s2)cc1	none (no result: ALR inh)
CSc1nc(NCCCN(C)C)c2c3c(sc2n1)CN(C)CC3	PfM18AAP inh 29.2 (no result: IDE act, IDE inh)
CCCCCn1c(=NC(C)=O)c(C#N)cc2c(=O)n3ccccc3nc21	none
COc1ccccc1NC(=O)CSc1nc(O)cc(=O)[nH]1	ALR inh 98.2 (no result: CaV13 FRET inh)
O=C(O)Cc1ccc2ccc3ccccc3c2c1	none (no result: IDE act, PfM18AAP inh)
C=CCn1c(N)c(C(=O)Nc2ccccc2OC)sc1=S	ALR inh 98
COc1ccc(-c2csc(N)n2)cc1F	ALR inh 96
CCOc1ccc(NS(=O)(=O)c2ccc(NS(=O)(=O)c3ccc(SC)cc3)cc2)cc1	none (no result: PolyA inh)
CN1CCc2nc(SCC(=O)Nc3ccc(Cl)cc3)c(C#N)cc2C1	ALR inh 99
O=C(c1cnn(C(=O)c2ccccc2F)c1)c1ccccc1O	none (no result: PfM18AAP inh, PolyA inh)
C=CCSc1nc2sc3c(c2c(=O)[nH]1)CC(C)(C)OC3	none (no result: ALR inh, PfM18AAP inh, PolyA inh, IDE inh)
CN(C)CCn1c2c(c(SCC(=O)Nc3ccc4c(c3)OCCO4)nc1=O)CCCC2	ALR inh 97 (no result: PfM18AAP inh)
Cc1ccc2nc(NC(=O)CN3C(=O)NC4(CCCCC4)C3=O)sc2c1	none (no result: PfM18AAP inh)
Nn1cnnc1SCC(=O)Nc1ccc2c(c1)OCO2	none (no result: CaV13 FRET inh)
CN(C)c1cccc(C(=O)NNC(=O)CN2C(=O)C3CC=CCC3C2=O)c1 (centres undefined)	none (no result: PfM18AAP inh, PolyA inh)
C#CCOCCOCCOCCNc1nc(N2CCN(C(=O)Cn3cc(CCO)nn3)CC2)nc(N2CCN(C(=O)[C@H](CCCCN)n3cc(CC(C)O)nn3)CC2)n1 (some centres undefined)	none (no result: ALR inh, PfM18AAP inh, PolyA inh, IDE inh)
O=C1CC(Nc2ccc(N3CCOCC3)cc2)C(=O)N1C1CCCCC1 (centres undefined)	ALR inh 99
S=c1[nH]nc(-c2ccco2)n1/N=C/c1ccc(Cl)cc1	PfM18AAP inh 30.9 (no result: ALR inh)
O=C1C(SCCO)=C(SCCO)C(=O)c2ccccc21	IDE inh 53 (no result: PfM18AAP inh, PolyA inh)
CCOC(=O)C1CCN(S(=O)(=O)CCNC(=O)c2cccc(OC)c2)CC1	none (no result: PfM18AAP inh)
COc1ccc(C(=O)n2nc(C)cc2C)cc1Br	none
COc1ccccc1-c1n[nH]c(=S)n1Cc1ccco1	none (no result: IDE act, CaV13 FRET inh)
Cc1ccc2nc(-c3cccc(S(=O)(=O)N(C)C)c3)cn2c1	ALR inh 99.2 (no result: CaV13 FRET inh)
O=C(O)COc1ccccc1/C=C1\SC(=S)N(/N=C/c2ccccc2O)C1=O	PfM18AAP inh 33
CC(=O)NC1C(=O)N=C(SC(C)C(=O)Nc2cccc(Cl)c2)NC1=O (centres undefined)	ALR inh 98
CC(=O)Nc1cccc(N(C)C)c1	none
COc1cccc2sc3ccc(NCc4ccc5c(c4)OCO5)cc3c(=O)c12	ALR inh 92
C=CCOc1c(Cl)cc(CNc2ccc3[nH]c(=O)[nH]c3c2)cc1OC	ALR inh 98
CCOc1ccc(NC(=S)N2CCCN(Cc3cc(C)ccc3C)C2)cc1	none
O=C(NCC(c1cccnc1)N1CCN(c2ccc(F)cc2)CC1)c1ccccc1 (centres undefined)	none (no result: CaV13 FRET inh)
COCCN(CC(=O)Nc1cccc(C)c1C)C(=O)c1ccc2ccccc2n1	none (no result: ALR inh, PfM18AAP inh, PolyA inh)
C[N+]1=C(/C=C/Nc2ccccc2Cl)C(C)(C)c2ccccc21	none (no result: ALR inh)
CCn1cc(Br)c(C(=O)Nc2cccc(SC)c2)n1	ALR inh 99
CN(CCc1ccccc1)C(=O)c1ccc(NC(=O)Cc2ccc(NC(=O)C3CCCN(C(=O)CCc4ccccc4)C3)cc2)cc1 (centres undefined)	none (no result: ALR inh, PfM18AAP inh, PolyA inh, IDE inh)
Cn1cc(SCC(=O)N2CCN(c3ccccc3)CC2)c2ccccc21	ALR inh 98
Cc1ccccc1N1CCN(C2=NC(=O)/C(=C\c3cccs3)S2)CC1	none
CC(=O)Nc1cccc(C(=O)NC(C)c2ccc(-n3ccnc3)cc2)c1 (centres undefined)	none
N#C/C(=C\c1cccnc1)c1nc2c(s1)CCCC2	ALR inh 97.6
CCCc1nnc(NC(=O)CCC(=O)N2CCN(S(=O)(=O)c3ccc(C)cc3)CC2)s1	none
Cc1ccc(S(=O)(=O)N2CCOCC2)cc1NC(=O)Cn1c(=O)ccn(Cc2ccccc2)c1=O	none (no result: ALR inh, PfM18AAP inh, PolyA inh, IDE inh)
O=C(c1cc2cc(F)ccc2[nH]1)N1CCCC(Nc2ccc(F)cc2)C1 (centres undefined)	none
O=C(O)CSc1c2c(nc3cc(C(=O)Nc4cccc(C(F)(F)F)c4)ccc13)CCC2	ALR inh 96
Cc1ccc(-c2cc(-c3n[nH]c(=S)n3C)c3ccccc3n2)cc1	ALR inh 97
O=C1CCCc2c1[nH]c1ccccc21	none (no result: CaV13 FRET inh)
C=CCn1c(-c2ccccc2[N+](=O)[O-])n[nH]c1=S	ALR inh 89.4
